Experimental findings from ChEMBL document CHEMBL1961873, “Compounds: GSK PKIS; Assays: Nanosyn kinase panel” (2012) are described below.

In test [1] the target is T1, Muscle, skeletal receptor tyrosine-protein kinase (Homo sapiens) (UniProt O15146).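 Also: reported value is the mean percent inhibition of MuSK kinase.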
T1 sequence (whole entry): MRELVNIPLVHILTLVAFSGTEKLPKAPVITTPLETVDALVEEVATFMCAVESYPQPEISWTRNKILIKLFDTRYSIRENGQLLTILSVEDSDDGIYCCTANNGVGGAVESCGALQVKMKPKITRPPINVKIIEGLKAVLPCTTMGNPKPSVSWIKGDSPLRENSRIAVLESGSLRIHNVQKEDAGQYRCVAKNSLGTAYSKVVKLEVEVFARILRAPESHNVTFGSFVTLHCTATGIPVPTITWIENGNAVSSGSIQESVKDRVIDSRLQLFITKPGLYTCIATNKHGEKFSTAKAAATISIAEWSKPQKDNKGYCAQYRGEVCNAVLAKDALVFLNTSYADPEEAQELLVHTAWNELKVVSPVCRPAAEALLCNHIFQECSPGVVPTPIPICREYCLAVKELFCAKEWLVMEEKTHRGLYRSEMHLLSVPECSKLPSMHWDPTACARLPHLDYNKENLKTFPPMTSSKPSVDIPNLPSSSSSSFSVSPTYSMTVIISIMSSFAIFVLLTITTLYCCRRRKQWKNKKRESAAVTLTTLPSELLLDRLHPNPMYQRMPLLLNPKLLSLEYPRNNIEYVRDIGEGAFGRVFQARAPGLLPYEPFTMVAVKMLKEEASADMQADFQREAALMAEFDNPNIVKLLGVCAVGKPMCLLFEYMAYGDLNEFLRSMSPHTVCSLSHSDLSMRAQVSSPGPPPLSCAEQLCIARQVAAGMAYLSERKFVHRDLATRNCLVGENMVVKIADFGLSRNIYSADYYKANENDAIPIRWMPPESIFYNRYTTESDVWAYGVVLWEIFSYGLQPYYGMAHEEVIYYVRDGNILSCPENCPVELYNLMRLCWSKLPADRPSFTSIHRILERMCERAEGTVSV
The settings on record: at 1 µM.

For test [2], the target named is Platelet-derived growth factor receptor alpha (Homo sapiens) (UniProt P16234). The settings on record: at 0.1 µM.
Platelet-derived growth factor receptor alpha (Homo sapiens), sequence (P16234 whole entry): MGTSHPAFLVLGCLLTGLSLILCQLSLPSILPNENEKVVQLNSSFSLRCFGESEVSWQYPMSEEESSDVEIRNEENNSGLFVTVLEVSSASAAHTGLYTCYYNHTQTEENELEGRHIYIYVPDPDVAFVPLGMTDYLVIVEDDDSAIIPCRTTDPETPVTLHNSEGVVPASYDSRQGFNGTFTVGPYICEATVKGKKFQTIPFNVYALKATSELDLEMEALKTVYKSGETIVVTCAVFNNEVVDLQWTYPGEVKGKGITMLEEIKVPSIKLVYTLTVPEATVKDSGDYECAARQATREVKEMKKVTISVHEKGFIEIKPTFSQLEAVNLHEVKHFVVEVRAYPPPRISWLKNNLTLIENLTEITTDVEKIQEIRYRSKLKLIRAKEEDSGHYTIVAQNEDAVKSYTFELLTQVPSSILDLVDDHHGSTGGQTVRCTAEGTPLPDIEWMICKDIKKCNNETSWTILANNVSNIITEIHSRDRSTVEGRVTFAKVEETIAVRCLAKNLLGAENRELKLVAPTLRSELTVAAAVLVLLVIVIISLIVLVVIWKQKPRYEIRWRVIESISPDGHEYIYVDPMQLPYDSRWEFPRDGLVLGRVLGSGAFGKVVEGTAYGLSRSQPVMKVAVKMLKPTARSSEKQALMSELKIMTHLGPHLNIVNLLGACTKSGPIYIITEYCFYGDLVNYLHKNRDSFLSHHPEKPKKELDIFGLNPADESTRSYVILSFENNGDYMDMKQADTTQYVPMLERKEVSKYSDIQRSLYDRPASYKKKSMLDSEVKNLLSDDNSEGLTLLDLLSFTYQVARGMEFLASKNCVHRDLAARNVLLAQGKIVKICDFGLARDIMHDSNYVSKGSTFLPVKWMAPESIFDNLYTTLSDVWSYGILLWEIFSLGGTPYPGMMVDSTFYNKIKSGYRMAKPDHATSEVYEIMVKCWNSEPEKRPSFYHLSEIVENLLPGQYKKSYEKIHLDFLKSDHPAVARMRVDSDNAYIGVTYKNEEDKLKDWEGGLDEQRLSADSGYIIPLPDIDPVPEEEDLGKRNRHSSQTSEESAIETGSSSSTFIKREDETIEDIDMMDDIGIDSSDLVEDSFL
Test [3] shares this target. Particulars: at 1 µM.
In test [4] the test system is Platelet-derived growth factor receptor alpha (Homo sapiens), P16234 [D842V]. Particulars: at 0.1 µM.
Platelet-derived growth factor receptor alpha (Homo sapiens), P16234 [D842V], sequence (P16234 whole entry D842V): as the sequence (P16234 whole entry) above, with D842V counted along it
Test [5] has the same test system. The settings on record: at 1 µM.
Test [6] has as its system Platelet-derived growth factor receptor alpha (Homo sapiens), P16234 [T674I]. Particulars: at 0.1 µM.
Test [7] has the same test system. Particulars: at 1 µM.
The test system of test [8] is Platelet-derived growth factor receptor alpha (Homo sapiens), P16234 [V561D]. The settings on record: at 0.1 µM.
Platelet-derived growth factor receptor alpha (Homo sapiens), P16234 [V561D], sequence (P16234 whole entry V561D): as the sequence (P16234 whole entry) above, with V561D counted along it
For test [9] the test system is unchanged. Particulars: at 1 µM.
The target in test [10] is Platelet-derived growth factor receptor beta (Homo sapiens) (UniProt P09619). The settings on record: at 0.1 µM.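 Also: reported value is the mean percent inhibition of the kinase.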
Platelet-derived growth factor receptor beta (Homo sapiens), sequence (P09619 whole entry): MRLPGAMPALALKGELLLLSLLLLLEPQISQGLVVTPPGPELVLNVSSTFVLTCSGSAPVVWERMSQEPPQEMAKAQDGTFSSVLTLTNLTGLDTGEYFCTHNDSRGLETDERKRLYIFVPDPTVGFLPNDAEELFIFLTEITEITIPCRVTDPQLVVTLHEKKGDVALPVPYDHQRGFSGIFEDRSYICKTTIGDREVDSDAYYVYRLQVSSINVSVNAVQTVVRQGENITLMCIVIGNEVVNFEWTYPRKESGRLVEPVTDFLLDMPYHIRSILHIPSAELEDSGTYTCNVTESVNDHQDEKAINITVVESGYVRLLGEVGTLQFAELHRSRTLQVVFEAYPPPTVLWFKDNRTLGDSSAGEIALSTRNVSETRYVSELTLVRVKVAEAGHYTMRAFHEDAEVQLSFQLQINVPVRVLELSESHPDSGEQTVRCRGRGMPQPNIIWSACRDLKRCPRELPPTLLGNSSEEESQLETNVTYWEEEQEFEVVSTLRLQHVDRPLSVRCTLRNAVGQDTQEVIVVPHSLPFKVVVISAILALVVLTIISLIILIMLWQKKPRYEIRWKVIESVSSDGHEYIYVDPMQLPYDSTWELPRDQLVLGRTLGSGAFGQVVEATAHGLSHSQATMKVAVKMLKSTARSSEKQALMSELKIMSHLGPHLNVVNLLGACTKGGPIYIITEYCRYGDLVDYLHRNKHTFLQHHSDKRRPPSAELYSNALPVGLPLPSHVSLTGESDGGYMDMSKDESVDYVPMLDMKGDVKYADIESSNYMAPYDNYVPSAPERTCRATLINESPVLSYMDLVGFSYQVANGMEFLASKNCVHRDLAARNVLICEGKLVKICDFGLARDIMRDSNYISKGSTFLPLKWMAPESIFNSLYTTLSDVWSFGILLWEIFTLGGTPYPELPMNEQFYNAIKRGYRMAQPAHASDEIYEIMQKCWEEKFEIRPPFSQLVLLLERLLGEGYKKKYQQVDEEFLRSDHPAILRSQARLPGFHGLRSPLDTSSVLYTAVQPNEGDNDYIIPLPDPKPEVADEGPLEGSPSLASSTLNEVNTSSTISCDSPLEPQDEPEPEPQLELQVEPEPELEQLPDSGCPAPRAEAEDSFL

Structures are written as SMILES.

Platelet-derived growth factor receptor alpha (Homo sapiens), P16234 [T674I], sequence (P16234 whole entry T674I): as the sequence (P16234 whole entry) above, with T674I counted along it

A word on the inhibition: it is the drop in the measured response relative to a control, in per cent. In the case of `O=C1NC(=O)C(c2ccc(Cl)cc2)=C1Nc1ccc(Cl)c(C(=O)O)c1`, the inhibition in [1] came to 2.23%; in test [2] it was 1.93%; in [3], 7.23%; in test [4], 1.16%; in [5], 2.61%; in test [6], 0.45%. Besides, the inhibition in [7] was determined as 1.25%; in [8], 3.89%; in test [9] it was 3.15%; in test [10], 4.09%.
As to `CS(=O)(=O)CCN(CC#N)Cc1ccc(-c2ccc3ncnc(Nc4ccc(OCc5cccc(F)c5)c(Cl)c4)c3c2)o1`, the inhibition in [1] is 1.87%; in test [2], 5.88%; in [3], 10.3%; in test [4], 1.15%; in test [5], 3.78%; in test [6], 1.63%. For the same compound, the inhibition in [7] turned out to be 5.75%; in test [8] it was 1.15%; in test [9], 4.06%; in test [10], 4.64%.
With `CCc1cccc(NC(=O)Nc2ccc(Oc3ccc4nc(NC(=O)OC)[nH]c4c3)cc2)c1`, the inhibition in test [1] turned out to be 31.1%; in test [2], 88.5%; in [3], 96.8%; in [4], 11.7%; in [5], 20.5%; in test [6] it was 75.7%. For the same compound, the inhibition in [7] is 100%; in test [8], 86.6%; in test [9] it was 94.5%; in [10], 40.4%.
For the compound `CC1=C(C(=O)Nc2ccc3[nH]ncc3c2)C(c2ccc(Cl)c(Cl)c2)CC(=O)N1` (centres undefined), the inhibition was 4.26% in [1]; 6.81% in test [2]; 8.15% in [3]; 0.72% in [4]; 1.68% in test [5]; 2.47% in test [6]. The inhibition in [7] worked out at 1.49%; in test [8], 0.48%; in [9], 2.1%; in test [10], 1.34%.
Consider `CCn1c(-c2nonc2N)nc2c(N3CCCC3)nccc21`, for which the inhibition is 3.11% in [1]; -0.08% in test [2]; 6.63% in test [3]; 1.78% in test [4]; 3.11% in test [5]; 0.33% in [6]. Besides, the inhibition in test [7] was 0.11%; in test [8], 3.21%; in test [9] it was 3.61%; in test [10] it was 3.37%.
Regarding `O=C1NC(=O)C(c2cccc(Cl)c2)=C1Nc1ccc(O)c(Cl)c1`, the inhibition in test [1] came out at 2.41%; in test [2], 6.23%; in test [3] it was 15.1%; in test [4], 4.44%; in [5], 6.47%; in test [6], 1.04%. The inhibition in test [7] amounted to 1.36%; in test [8] it was 2.63%; in test [9] it was 9.34%; in [10] it was 0.85%.
For the compound `COc1ccc(-c2coc3ncnc(N)c23)cc1`, the inhibition in [1] turned out to be 9.1%; in [2] it was 8.72%; in test [3], 16.2%; in test [4], 3.41%; in test [5], 6.25%; in [6], 5.4%. Also, the inhibition was determined as 5.37% in test [7], 6.46% in test [8], 28% in test [9] and 3.23% in test [10].
For the compound `c1cnn2ncc(-c3ccnc(Nc4ccc5c(c4)OCCO5)n3)c2c1`, the inhibition in test [1] amounted to 26.9%; in test [2] it was 16.1%; in test [3] it was 51.5%; in test [4], 6.44%; in test [5] it was 40.6%; in test [6], 16.9%. Moreover, the inhibition came to 74.7% in [7], 23.3% in [8], 61.7% in test [9] and 18.4% in [10].
`Fc1cccc(COc2ccc(Nc3ncnc4sc(-c5cccs5)cc34)cc2Cl)c1`: the inhibition in test [1] stood at 2.36%; in test [2] it was 2.17%; in test [3], 5.87%; in [4], 1.25%; in test [5], 2.11%; in [6], 3.52%. Further, the inhibition in test [7] turned out to be 9.66%; in test [8], 4.39%; in test [9], 4.26%; in [10], 3.06%.
`COc1ccc2cc(-c3c(-c4ccncc4)nc(-c4ccc([S+](C)[O-])cc4)n3C)ccc2c1` (centres undefined): the inhibition in test [1] is 3.4%; in test [2], 2.55%; in test [3], 10%; in [4], 2.12%; in [5], 4.78%; in [6], 3.93%. In addition, the inhibition in test [7] is 2.95%; in test [8] it was -1.44%; in [9], 3.24%; in [10], 2.46%.
Take `Cn1cc(C=C2C(=O)Nc3cccnc32)c2ccccc21`: the inhibition amounted to 12.8% in test [1]; 19.5% in test [2]; 65.3% in [3]; 9.02% in test [4]; 47.1% in [5]; 5.86% in test [6]. In addition, the inhibition was found to be 20.2% in [7], 12.4% in test [8], 58.7% in test [9] and 12.5% in test [10].
For `CCN1CCC(CC(=O)Nc2n[nH]c3nc(-c4cccs4)c(Br)cc23)CC1`, the inhibition in test [1] was 6.39%; in test [2], 1.61%; in [3], 5.44%; in test [4], 1.12%; in test [5] it was 6.22%; in test [6] it was -1.25%. Also, the inhibition in test [7] was 3.53%; in test [8], 2.04%; in [9] it was 4.21%; in test [10] it was 4.9%.
`NC(=O)c1ccc(-c2nc(-c3ccccn3)c(-c3ccc4c(c3)OCO4)[nH]2)cc1`: the inhibition in test [1] turned out to be 3.59%; in test [2], 6.2%; in test [3], 9.06%; in test [4] it was 1.44%; in [5], 2.57%; in test [6], 8.08%. In addition, the inhibition in [7] amounted to 5.68%; in test [8], 2.28%; in [9] it was 4.53%; in [10] it was 2.41%.
Take `Nc1nc(-c2ccc3c(c2)C(=Cc2cc(Br)c(O)c(Br)c2)C(=O)N3)cs1`: the inhibition was found to be 2.75% in test [1]; 2.1% in test [2]; 5.96% in [3]; 0.96% in [4]; 2.21% in test [5]; 0.36% in test [6]. The inhibition in [7] is -0.01%; in [8] it was 2.02%; in [9], 2.58%; in [10], 1.75%.
Take `O=C1NC(=O)C(N2CCc3ccccc32)=C1c1ccc(Cl)cc1`: the inhibition in [1] came out at 3.86%; in [2], 13.4%; in test [3] it was 15.4%; in [4], 3.39%; in test [5] it was 6.57%; in [6] it was 10.4%. Also, the inhibition in [7] came to 7.21%; in [8] it was 3.93%; in test [9], 6.68%.
With `Cc1cccc(-c2n[nH]cc2-c2ccc3ncccc3n2)n1`, the inhibition in [1] is 2.87%; in [2], 10.7%; in test [3], 55.3%; in [4] it was 18.8%; in test [5], 68.7%; in test [6], 1.71%. Besides, the inhibition in test [7] is 0.07%; in [8], 12.3%; in test [9], 53%; in test [10] it was 2.42%.
Regarding `COc1cc(C=NNc2ncnc3c2cnn3-c2ccccc2)ccc1O`, the inhibition in test [1] amounted to 43.8%; in test [2] it was 28.2%; in test [3], 78.2%; in [4], 24.6%; in [5], 79.5%; in test [6], 13.7%. Also, the inhibition in test [7] amounted to 39.1%; in test [8], 15.1%; in test [9], 68.9%; in test [10], 18.1%.
